Records with an inconclusive call do not appear. Entries that show only a call come without a potency. Calls of active or inactive are those of the source. Unless noted, calls follow the shape of the dose curve; as a rule, active = well fitted curve in the direction sought with a large enough effect; inconclusive = small, poorly fitted or top-dose-only effect, or another doubt; inactive = no such curve, though single readings can be large; an effect the other way counts as inactive or inconclusive.
Assays:
[1] = NS1 protein of Zika virus - qHTS assay to identify small molecule inhibitors in human HEK 293 cells (AID 1347053); settings: HEK293 ZIKV MR766 infection, NS1 TR-FRET, 24 h; series mostly up to 46.1 µM; also: nearly all actives have a fitted effect of over 55% in size
Summary of the method: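 Compound-treated (1 h pre-infection) HEK 293 cells infected with ZIKV MR766, MOI = 0.5; after 24 h at 37 C, NS1 read by TR-FRET; data normalized to uninfected and infected controls.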

[2] = qHTS for Inhibitors of the Functional Ribonucleoprotein Complex (vRNP) of Lassa (LASV) Arenavirus: LASV Primary Screen - GLuc reporter signal (AID 1347082; calls by dose curve; tested in HEK293 reporter line; also: nearly all actives have a fitted effect of over 60% in size); settings: LASV minigenome vRNP, Gaussia luciferase reporter; series mostly up to 57.5 µM
[3] = qHTS for Inhibitors of the Functional Ribonucleoprotein Complex (vRNP) of Lassa (LASV) Arenavirus: Viability assay - alamar blue signal for LASV Primary Screen (AID 1347083; calls by dose curve; tested in HEK293 reporter line; also: nearly all actives have a fitted effect of over 80% in size); settings: cell viability, alamar blue fluorescence (LASV minigenome counter-screen); series mostly up to 57.5 µM
[4] = qHTS for Inhibitors of the Functional Ribonucleoprotein Complex (vRNP) of Lymphocytic Choriomeningitis Arenaviruses (LCMV): Viability assay - alamar blue signal for LCMV Primary Screen (AID 1347085; calls by dose curve; tested in HEK293 reporter line; also: nearly all actives have a fitted effect of over 80% in size); settings: alamar blue viability counter-screen, LCMV vRNP screen cells; series mostly up to 57.5 µM
[5] = target: Nucleoprotein (Lymphocytic choriomeningitis virus (strain Armstrong)) (UniProt P09992); assay: qHTS for Inhibitors of the Functional Ribonucleoprotein Complex (vRNP) of Lymphocytic Choriomeningitis Arenaviruses (LCMV): LCMV Primary Screen - GLuc reporter signal (AID 1347086; calls by dose curve; also: nearly all actives have a fitted effect of over 70% in size); settings: LCMV minigenome vRNP cell assay, Gaussia luciferase reporter; series mostly up to 57.5 µM
Nucleoprotein (Lymphocytic choriomeningitis virus (strain Armstrong)), sequence (P09992 whole entry, looked up): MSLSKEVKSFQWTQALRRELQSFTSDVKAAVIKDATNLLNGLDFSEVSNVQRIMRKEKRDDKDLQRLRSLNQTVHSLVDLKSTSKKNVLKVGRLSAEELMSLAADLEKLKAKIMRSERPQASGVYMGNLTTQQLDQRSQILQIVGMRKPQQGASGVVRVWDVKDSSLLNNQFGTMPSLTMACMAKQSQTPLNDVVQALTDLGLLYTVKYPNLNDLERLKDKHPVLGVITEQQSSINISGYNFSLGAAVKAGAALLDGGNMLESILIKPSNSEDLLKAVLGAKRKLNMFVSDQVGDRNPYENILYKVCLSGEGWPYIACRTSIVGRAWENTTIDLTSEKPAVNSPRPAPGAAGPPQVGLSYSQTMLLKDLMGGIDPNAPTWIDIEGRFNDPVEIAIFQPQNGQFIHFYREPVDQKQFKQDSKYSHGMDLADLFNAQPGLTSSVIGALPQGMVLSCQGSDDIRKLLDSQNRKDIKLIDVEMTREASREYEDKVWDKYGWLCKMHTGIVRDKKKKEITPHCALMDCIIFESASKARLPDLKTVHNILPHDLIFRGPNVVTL

[6] = qHTS of pediatric cancer cell lines to identify multiple opportunities for drug repurposing: Primary screen for TC32 cells (AID 1347089); settings: TC32 Ewing sarcoma viability, CellTiter-Glo luminescence, 48 h; series mostly up to 45.8 µM; also: nearly all actives have a fitted effect of over 60% in size
Summary of the method: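 In the primary qHTS, MIPE compounds were tested at 11 concentrations (0.78 nM to 46 µM) and NPC compounds at 8 (0.59 nM to 46 µM) on TC32 cells for 48 h. CellTiter-Glo luminescence gave viability.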

[7] = qHTS of pediatric cancer cell lines to identify multiple opportunities for drug repurposing: Primary screen for SJ-GBM2 cells (AID 1347091); settings: SJ-GBM2 viability, CellTiter-Glo luminescence, 48 h; series mostly up to 46 µM; also: potency is read from the fitted curve at half-maximal effect
Summary of the method: (§1)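 Viability measured as metabolically active cells via CellTiter-Glo luminescence following 48 hours of compound exposure, 11-point dilutions in confirmatory testing. 500-1,000 cells/well plated 5 hours before dosing; controls were DMSO and 2.3 µM bortezomib.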

[8] = qHTS of pediatric cancer cell lines to identify multiple opportunities for drug repurposing: Primary screen for NB-EBc1 cells (AID 1347095); settings: NB-EBc1 neuroblastoma viability, CellTiter-Glo luminescence, 48 h; series mostly up to 46 µM; also: potency is read from the fitted curve at half-maximal effect
Summary of the method: (§2)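 Phenotypic viability qHTS, 48 h compound exposure, CellTiter-Glo luminescence read-out; multi-concentration dosing so that potency and efficacy derive directly from the primary screen's curves.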

[9] = qHTS of pediatric cancer cell lines to identify multiple opportunities for drug repurposing: Primary screen for U-2 OS cells (AID 1347096); settings: U-2 OS viability, CellTiter-Glo luminescence, 48 h; series mostly up to 46 µM; also: nearly all actives have a fitted effect of over 50% in size
Summary of the method: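 Viability after 48 h compound treatment at 37C, 500-1,000 cells/well, read as ATP luminescence with CellTiter-Glo. Primary screens used 11-point (MIPE, 0.78 nM-46 µM) or 8-point (NPC, 0.59 nM-46 µM) final concentrations; follow-up screens used 11-point dilutions.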

[10] = qHTS of pediatric cancer cell lines to identify multiple opportunities for drug repurposing: Primary screen for SK-N-SH cells (AID 1347098); settings: SK-N-SH viability, CellTiter-Glo luminescence, 48 h; series mostly up to 57 µM; also: nearly all actives have a fitted effect of over 65% in size; also: potency is read from the fitted curve at half-maximal effect
Summary of the method: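 Cells (500-1,000/well) rested 5 h, then received compounds for 48 h; metabolically active cells were measured by CellTiter-Glo luminescence. Final concentrations spanned up to 46 µM (MIPE, 11-point) or 0.59 nM-46 µM (NPC, 8-point) in primary screens, 11-point in follow-ups.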

[11] = qHTS of pediatric cancer cell lines to identify multiple opportunities for drug repurposing: Primary screen for NB1643 cells (AID 1347099); settings: NB1643 neuroblastoma viability, CellTiter-Glo luminescence, 48 h; series mostly up to 46 µM; also: nearly all actives have a fitted effect of over 50% in size; also: potency is read from the fitted curve at half-maximal effect
Summary of the method: as §2

[12] = qHTS of pediatric cancer cell lines to identify multiple opportunities for drug repurposing: Primary screen for DAOY cells (AID 1347090); settings: DAOY medulloblastoma viability, CellTiter-Glo luminescence, 48 h; series mostly up to 46 µM; also: nearly all actives have a fitted effect of over 55% in size
Summary of the method: as §1

[13] = qHTS of pediatric cancer cell lines to identify multiple opportunities for drug repurposing: Primary screen for A673 cells (AID 1347092); settings: A673 Ewing sarcoma viability, CellTiter-Glo ATP luminescence, 48 h; series mostly up to 46 µM; also: nearly all actives have a fitted effect of over 45% in size; also: potency is read from the fitted curve at half-maximal effect
Summary of the method: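 48 h compound exposure, A673, 500-1,000 cells/well, 37 degrees C/5% CO2. MIPE: 11-point, 0.78 nM-46 µM; NPC: 8-point, 0.59 nM-46 µM (final). Readout CellTiter-Glo luminescence after 15 min RT.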

[14] = qHTS of pediatric cancer cell lines to identify multiple opportunities for drug repurposing: Primary screen for SK-N-MC cells (AID 1347093); settings: SK-N-MC viability, CellTiter-Glo luminescence, 48 h; series mostly up to 46 µM; also: potency is read from the fitted curve at half-maximal effect
Summary of the method: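 Metabolically active cells were quantified by ATP-dependent luminescence (CellTiter-Glo, 15 min at room temperature) following 48 h treatment. Cells had been plated at 500-1,000 per well and settled for 5 h beforehand.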

[15] = qHTS of pediatric cancer cell lines to identify multiple opportunities for drug repurposing: Primary screen for BT-37 cells (AID 1347094); settings: BT-37 viability, CellTiter-Glo luminescence, 48 h; series mostly up to 57.3 µM; also: potency is read from the fitted curve at half-maximal effect
Summary of the method: as §2

[16] = qHTS of pediatric cancer cell lines to identify multiple opportunities for drug repurposing: Primary screen for Saos-2 cells (AID 1347097); settings: Saos-2 viability, CellTiter-Glo ATP luminescence, 48 h; series mostly up to 46 µM; also: nearly all actives have a fitted effect of over 40% in size; also: potency is read from the fitted curve at half-maximal effect
Summary of the method: as §2

| Compound | Potency [1] | Potency [2] | Potency [3] | Potency [4] | Potency [5] | Potency [6] | Potency [7] | Potency [8] | Potency [9] | Potency [10] | Potency [11] | Potency [12] | Potency [13] | Potency [14] | Potency [15] | Potency [16] |
| --- | --- | --- | --- | --- | --- | --- | --- | --- | --- | --- | --- | --- | --- | --- | --- | --- |
| CC[C@H]1C[C@@H]2C[C@H]3c4[nH]c5ccc(OC)cc5c4CCN(C2)[C@@H]13 | inactive | inactive | inactive | inactive | inactive | inactive | inactive | inactive | inactive | 30900 nM (active) | inactive |  |  |  |  |  |
| CC(C)[N+](C)(CCC(C(N)=O)(c1ccccc1)c1ccccc1)C(C)C | inactive | inactive | inactive | inactive | inactive |  | inactive | inactive | inactive | inactive |  | inactive | inactive | inactive | inactive | inactive |
| CCN(CC)Cc1nccn1-c1ccc([N+](=O)[O-])cc1C(=O)c1ccccc1Cl | inactive | inactive | inactive | inactive | inactive |  | inactive | inactive | inactive | inactive | inactive | inactive | inactive |  | inactive | inactive |
| C[C@@H]1CC[C@H]2[C@@H](C)C(=O)O[C@@H]3O[C@@]4(C)CC[C@@H]1[C@]32OO4 | inactive | inactive | inactive | inactive | inactive |  | inactive | inactive | inactive | inactive | inactive | inactive | inactive |  | inactive |  |
| CCOC(=O)c1ncn2c1CN(C)C(=O)c1c(I)cccc1-2 | inactive | inactive | inactive | inactive | inactive |  | inactive | inactive |  | inactive | inactive | inactive | inactive | inactive | inactive | inactive |
| O=C(O)Cc1ccccc1 | inactive | inactive | inactive | inactive | inactive |  | inactive | inactive | inactive | inactive | inactive | inactive | inactive |  | inactive | inactive |
| NCc1cccnc1 | inactive | inactive | inactive | inactive | inactive | inactive | inactive | inactive |  | inactive | inactive |  | inactive | inactive | inactive | inactive |
| CCOC(=O)C1(c2ccccc2)CCN(CCc2ccc(N)cc2)CC1 | inactive | inactive | inactive | inactive | inactive |  | inactive | inactive | inactive | inactive | inactive | inactive | inactive | inactive | inactive | inactive |
| CC(Cc1ccccc1)NCCCCl (stereo unspecified) | inactive | inactive | inactive | inactive | inactive |  | inactive | inactive | inactive | inactive | inactive | inactive | inactive | inactive | inactive | inactive |
| Oc1ccc([C@H]2CNCc3c2ccc(O)c3O)cc1O | inactive | inactive | inactive | inactive | inactive | inactive | inactive | inactive | inactive |  | inactive |  |  |  | inactive |  |
| CCC(=O)O[C@H]1CC[C@H]2[C@@H]3CCC4=CC(=O)CC[C@]4(C)[C@H]3CC[C@]12C | inactive | inactive | inactive | inactive | inactive | inactive | inactive | inactive | inactive |  | inactive |  | inactive |  | inactive | inactive |
| CCCC[N+]1(C)[C@@H]2CC(OC(=O)[C@H](CO)c3ccccc3)C[C@H]1[C@@H]1O[C@@H]12 (stereo partly specified) | inactive | inactive | inactive | inactive | inactive |  | inactive | inactive | inactive | inactive | inactive | inactive | inactive | inactive | inactive | inactive |
| CCS(=O)(=O)C(C)(C)S(=O)(=O)CC | inactive | inactive | inactive | inactive | inactive |  | inactive | inactive | inactive | inactive | inactive | inactive | inactive | inactive | inactive |  |
| Sc1ccccc1Cl | inactive | inactive | inactive | inactive | inactive |  | inactive | inactive | inactive | inactive | inactive | inactive | inactive | inactive | inactive | inactive |
| Cc1ccc(N=CN(C)C=Nc2ccc(C)cc2C)c(C)c1 | inactive | inactive | inactive | inactive | inactive |  | inactive | inactive | inactive | inactive | inactive | inactive | inactive | inactive | inactive | inactive |
| Nc1ccc(N)cc1 | inactive | inactive | inactive | inactive | inactive |  | inactive |  | inactive |  | inactive | inactive | 21100 nM (active) |  | inactive |  |
| OC(O)C(Cl)(Cl)Cl | inactive | inactive | inactive | inactive | inactive |  | inactive | inactive | inactive | inactive | inactive | inactive | inactive | inactive | inactive | inactive |
| CN1C(=O)[C@@H](NC(=O)c2cc3ccccc3[nH]2)N=C(c2ccccc2)c2ccccc21 | inactive | inactive | inactive | inactive | inactive | inactive |  | inactive | inactive | inactive | inactive |  | 6680 nM (active) |  | inactive | 10600 nM (active) |
| CCC1(c2cccc(O)c2)CCCCN(C)C1 (stereo unspecified) | inactive | inactive | inactive | inactive | inactive |  | inactive | inactive | inactive | inactive | inactive | inactive | inactive | inactive | inactive |  |
| Cc1ncc2n1-c1ccc(Cl)cc1C(c1ccccc1F)=NC2 | inactive | inactive | inactive | inactive | inactive |  | inactive | inactive | inactive | inactive | inactive | inactive | inactive | inactive |  | inactive |
| CCCCCCCCC(=O)NCc1ccc(O)c(OC)c1 | inactive | inactive | inactive | inactive | inactive | inactive | 1 nM (active) | 1 nM (active) | inactive | 1.4 nM (active) | 1 nM (active) |  |  | 1 nM (active) | 1 nM (active) |  |
| C#C[C@]1(O)CC[C@H]2[C@@H]3CCC4=CC(=O)CCC4=C3C=C[C@@]21CC | inactive | inactive | inactive | inactive | inactive | inactive | inactive | inactive | inactive |  |  |  |  |  |  | inactive |
| CCC(=O)OC1(c2ccccc2)CCN(C)CC1 | inactive | inactive | inactive | inactive | inactive | inactive | inactive | inactive |  |  | inactive |  | inactive | inactive | inactive | inactive |
| CNC(=O)Oc1cccc2ccccc12 | inactive | inactive | inactive | inactive | inactive |  | inactive | inactive | inactive | inactive | inactive | inactive | inactive | inactive | inactive | inactive |
| CC1COC2(c3ccccc3Cl)c3cc(Cl)ccc3NC(=O)CN12 (stereo unspecified) | inactive | inactive | inactive | inactive | inactive |  |  | inactive |  |  | inactive | inactive | inactive | inactive | inactive | inactive |
| Cc1nnc2n1-c1sc(CCc3ccc(CC(C)C)cc3)cc1C(c1ccccc1Cl)=NC2C (stereo unspecified) | inactive | inactive | inactive |  |  |  | 26600 nM (active) |  |  |  |  |  |  |  |  |  |
